± gives the standard deviation.
tested on: MILI (PIWIL2) piRISC loaded with L1MC piRNA (26 nt); test: pre-steady-state target cleavage rate (min^-1); guide: L1MC piRNA 5'p-UAACUAAAUACUAUGCAAGCUGUAGG; MIWI and MILI are mouse PIWI proteins and EfPiwi is from a freshwater sponge; tags in brackets are library labels; higher = faster piRNA-guided slicing of the target; conditions: auxiliary factor: 500 nM mouse GTSF1
Procedure: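 Cleave-'n-Seq: a library of target RNAs (target site embedded in constant flanks, ACAGCATTCCGCGTTAGTGATATCCG... 5' flank; DNA-blocked outside the site) at 0.1 nM was incubated with 1 nM active mouse MILI or MIWI piRISC (synthetic 5'-monophosphorylated piRNA guide) with or without 500 nM mouse GTSF1 at 33 °C for 1 min to 16 h. Uncleaved targets were sequenced and normalised to non-target controls, and the pooled three trials were fitted to a burst-and-steady-state model to give the pre-steady-state cleavage rate (min^-1; k3 is constrained to at most 1e-4). Sequence is the target site only; target names encode pairing extent (gX:gY) and contiguous / 1-mismatch / 2-mismatch / bulge geometry. Fits with R² ≤ 0 are excluded.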

Sequence | pre-steady-state target cleavage rate
UCCUGGAUCAGCUUGGUAAGUAUUUAGUUA | 0.0316 ± 0.0076
UCCUGCUACAGCUUGCAUUGUAUUUAGUAA | 0.176 ± 0.018
UCCUGGAUCAGCUUGCAUAGUAUUUAAUUA | 0.0429 ± 0.0097
UCCUGGAUGAGCUUGCAAAGUUUUUAGUUA | 0.00724 ± 0.004
UCCUGCUUCAGGUUGCAUAGUAUUUAGUUA | 0.235 ± 0.015
UCCUGCUACUCGUUGCAUAGUAUUUUCAAA | 0.0428 ± 0.014
UCCUCCUACAGCUUGCAUUGAAUUUAGUUA | 0.0267 ± 0.008
UCCUGGAACAGCUUGCAUAGUAUAUACUUA | 0.0233 ± 0.01
UCCUGCUACAGCUUGCAUUGUAUUUACUUA | 0.12 ± 0.025
UCCUGGAUGUCCUUGCAUAGUCAUUUAGUUA | 0.00722 ± 0.0051
UCCUGGAUGUGCUUGCAAUGUAUUUAGUUA | 0.0104 ± 0.005
UCCUGGAUGUCCUUUGCAUAGUAUUUAGUUA | 0.0866 ± 0.015
UCCUGGAACAGCUACGAUAGUAUUUAGUUA | 0.147 ± 0.011
UCCUGCUACAGCAUGCAUAGUUUUUAGUUA | 0.114 ± 0.019
UCCUGGAACAGCUUGCAUAGUAUUAUCUUA | 0.0578 ± 0.015
UCCUGGAUGUCGAACCCAUAGUAUUUAGUUA | 0.0032 ± 0.0019
UCCUGGUACAGCUUGGUUAGUAUUUAGUUA | 0.192 ± 0.023
UCCUGGAUCAGCUUGCAUAGUAUUUAGUA | 0.263 ± 0.019
UCCUGGAUGUGCUUGCAUAGUAUUAUGUUA | 0.0376 ± 0.013
UCCUGGAUGUCCUUGCAUAGUAUGUUAGUUA | 0.0434 ± 0.0088
UCCUGGAACAGCUUGCAUAGUAUUAAGAUA | 0.0769 ± 0.019
UCCUGGAUGAGCUUGCUUAGUAUUUAGAAA | 0.0548 ± 0.017
UCCUGGAUGUGGAAGCAUAGUAUUUAGUAA | 0.0306 ± 0.0062
UCCUGGAUGACGUUGCAUAGUAUUUAGAAA | 0.0501 ± 0.014
UCCUGCUACAGGAAGCAUAGUAUUUAGUAA | 0.254 ± 0.024

same assay, conditions: auxiliary factor: none (no GTSF1)

Sequence | pre-steady-state target cleavage rate
UCCUGGAUCAGCUUGGUAAGUAUUUAGUUA | 0.00588 ± 0.0023
UCCUGCUACAGCUUGCAUUGUAUUUAGUAA | 0.00356 ± 0.002
UCCUGCUUCAGGUUGCAUAGUAUUUAGUUA | 0.0111 ± 0.003
UCCUGGAUGUCGAACCAUAGUAAAAAGUUA | < 0.0001
UCCUCCUACAGCUUGCAUUGAAUUUAGUUA | 0.00236 ± 0.0021
UCCUGCUACAGCUUGCAUUGUAUUUACUUA | 0.00348 ± 0.0023
UCCUGGAUGUCCUUGCAUAGUCAUUUAGUUA | 0.00338 ± 0.003
UCCUGGAUGUGCUUGCAAUGUAUUUAGUUA | 0.0111 ± 0.0028
UCCUGGAUGUCCUUUGCAUAGUAUUUAGUUA | 0.0072 ± 0.0024
UCCUGCUACAGCAUGCAUAGUUUUUAGUUA | 0.00396 ± 0.0036
UCCUGGAUGUCGAACCCAUAGUAUUUAGUUA | 0.00424 ± 0.0023
UCCUGGUACAGCUUGGUUAGUAUUUAGUUA | 0.0135 ± 0.0038
UCCUGGAUCAGCUUGCAUAGUAUUUAGUA | 0.00426 ± 0.0027
UCCUGGAUGUCCUUGCAUAGUAUGUUAGUUA | 0.00471 ± 0.0025
UCCUGGAUGUGGAAGCAUAGUAUUUAGUAA | 0.00424 ± 0.0024
UCCUGCUACAGGAAGCAUAGUAUUUAGUAA | 0.00762 ± 0.0022

Reference: the supplement of paper PMC10338343
